The record followed here is PubChem BioAssay (NCI).

Among the test systems are RPMI-8226 leukemia; OVCAR-8 ovarian; OVCAR-5 ovarian; OVCAR-4 ovarian; IGROV1 ovarian; OVCAR-3 ovarian; HS 578T breast; NCI/ADR-RES ovarian; T-47D breast.
Assay in all cases: NCI-60 one-dose screen, 48 h (100 = growth as untreated, 0 = no growth, -100 = all killed)
Common to all, as to details: 10 µM unless noted

Compounds without any hit were thinned out: in the full panel of roughly 83,000, 20% have a hit.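 The test compound was applied at a single concentration to cells in 96-well plates for 48 hours, and percent growth was recorded.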 Values without a mark were called inactive. Active and inactive are the calls of the source. The calls were made as follows: active = growth percent below 10; inactive = the rest.

With `C=CCN1C(=O)/C(=c2\sc3n(c2=O)NC2C(N=3)N(CC)C(=O)N2CC)c2ccccc21` (stereo unspecified), the growth is 66.1% with RPMI-8226 leukemia; 48.2% with OVCAR-8 ovarian; 44.2% in the assay on OVCAR-5 ovarian; 39.2% in the assay with OVCAR-4 ovarian; 34.2% in the assay with IGROV1 ovarian; 22.5% in the assay on OVCAR-3 ovarian. Also, the figures for the growth in the assay on HS 578T breast, with NCI/ADR-RES ovarian and in the assay on T-47D breast were 29.4%, 18.7% and 54.4%, respectively.
As to `CCN1C(=O)N(c2ccccc2)C2NN=c3s/c(=C4\C(=O)N(C(C)C)c5ccccc54)c(=O)n3C21` (stereo unspecified), the growth with RPMI-8226 leukemia is 32%; in the assay with OVCAR-8 ovarian it was 31.6%; in the assay on OVCAR-5 ovarian, 45.3%; in the assay on OVCAR-4 ovarian, 45.8%; with IGROV1 ovarian it was 28.5%; in the assay with OVCAR-3 ovarian it was 1.06% (active). In addition, the growth was 24.6% with HS 578T breast, 15.7% in the assay on NCI/ADR-RES ovarian and 53.8% with T-47D breast.
In the case of `CCCN1C(=O)N(CCC)C2C1NN=c1s/c(=C3\C(=O)N(C(C)C)c4ccccc43)c(=O)n12` (stereo unspecified), the growth in the assay on RPMI-8226 leukemia is 61.2%; in the assay on OVCAR-8 ovarian, 58.4%; in the assay on OVCAR-5 ovarian, 76%; in the assay on OVCAR-4 ovarian, 42.9%; with IGROV1 ovarian it was 41.5%; in the assay on OVCAR-3 ovarian, -15% (active). Moreover, the growth in the assay on HS 578T breast is 30.3%; in the assay with NCI/ADR-RES ovarian, 44.5%; in the assay on T-47D breast, 28.1%.
Consider `COC(=O)/C(CCC=C(C)C)=C1\[C@@H](OC(C)=O)C[C@@]2(C)[C@H]1C[C@@H](O)[C@H]1[C@@]3(C)CC[C@H](NCc4ccccc4)[C@@H](C)[C@@H]3CC[C@@]12C`, for which the growth in the assay on RPMI-8226 leukemia is 16.9%; in the assay with OVCAR-8 ovarian it was 76.1%; in the assay with OVCAR-5 ovarian, 88.7%; in the assay on OVCAR-4 ovarian, 61.2%; in the assay on IGROV1 ovarian, 70.3%; in the assay with OVCAR-3 ovarian it was 69.6%. Also, the growth was 67.3% in the assay with HS 578T breast, 64.6% with NCI/ADR-RES ovarian and 62.3% in the assay with T-47D breast.
Consider `Nc1nc2c(ncn2[C@@H]2O[C@H](CS)[C@@H](O)[C@H]2O)c(=O)[nH]1`, for which the growth in the assay on RPMI-8226 leukemia was 94.9%; with OVCAR-8 ovarian, 99.2%; in the assay with OVCAR-5 ovarian it was 93.3%; in the assay on OVCAR-4 ovarian, 99.1%; in the assay with IGROV1 ovarian, 103%; in the assay on OVCAR-3 ovarian it was 104%. Moreover, the growth in the assay with HS 578T breast was 99.6%; in the assay with NCI/ADR-RES ovarian, 104%; with T-47D breast, 107%.
`COC(=O)c1c2c(c(C)[n+]([O-])c1C)C(=O)C(NCc1ccc(F)c(F)c1)=CC2=O`: the growth in the assay with RPMI-8226 leukemia is 29.9%; with OVCAR-8 ovarian it was 4.63% (active); with OVCAR-5 ovarian it was 41.4%; with OVCAR-4 ovarian, -93.4% (active); in the assay with IGROV1 ovarian, 0.321% (active); in the assay on OVCAR-3 ovarian it was -19% (active). For the same molecule, the growth in the assay with HS 578T breast was 80.2%; with NCI/ADR-RES ovarian, -6.62% (active); with T-47D breast, 10.9%.
As to `COc1cccc(/C(C#N)=C/c2nc3c(N4CCOCC4)nc(Cl)nc3n2C)c1`, the growth with RPMI-8226 leukemia was -23.5% (active); with OVCAR-8 ovarian, 9.5% (active); in the assay with OVCAR-5 ovarian, -37.6% (active); in the assay on OVCAR-4 ovarian, -65.9% (active); with IGROV1 ovarian, -29.8% (active); with OVCAR-3 ovarian it was -78.7% (active). For the same molecule, the growth with HS 578T breast is -7.18% (active); in the assay on NCI/ADR-RES ovarian, 25.9%; in the assay with T-47D breast it was -44.5% (active).
With `COc1ccc2oc(=O)cc(Cn3cc(Cn4cnc5c4c(=O)n(C)c(=O)n5C)nn3)c2c1`, the growth with RPMI-8226 leukemia is 103%; in the assay on OVCAR-8 ovarian it was 106%; with OVCAR-5 ovarian it was 94%; in the assay with OVCAR-4 ovarian it was 103%; in the assay with IGROV1 ovarian it was 104%; with OVCAR-3 ovarian it was 110%. The growth with HS 578T breast was 97.8%; in the assay with NCI/ADR-RES ovarian it was 105%; in the assay on T-47D breast, 94.1%.
On to `CC(=O)c1ccc(Nc2nc(NCCO)nc(Nc3ccc(Cl)cc3)n2)cc1`, for which the growth was 89.5% in the assay on RPMI-8226 leukemia; 93.4% in the assay with OVCAR-8 ovarian; 96.1% in the assay with OVCAR-5 ovarian; 95.7% in the assay on OVCAR-4 ovarian; 98.7% with IGROV1 ovarian; 95.5% with OVCAR-3 ovarian. The values for the growth in the assay on HS 578T breast, in the assay with NCI/ADR-RES ovarian and in the assay on T-47D breast were 87.2%, 91.9% and 79.9%, respectively.
For `COc1cc(/C=C2\CCC/C(=C\c3cc(CN4CCCCC4)c(O)c(OC)c3)C2=O)cc(CN2CCCCC2)c1O`, the growth with RPMI-8226 leukemia was 55.5%; in the assay on OVCAR-8 ovarian, 80.6%; in the assay on OVCAR-5 ovarian it was 114%; in the assay with OVCAR-4 ovarian it was 60.9%; with IGROV1 ovarian, 88.2%; in the assay on OVCAR-3 ovarian it was 65.2%. The growth is 81.4% with HS 578T breast, 87.2% with NCI/ADR-RES ovarian and 104% in the assay on T-47D breast.
As for `C[C@@H](C(=O)NCCCC#Cc1cnc(Nc2ccc(C#N)cc2)nc1NC1CC1)N(C)C(=O)/C=C/CN(C)C`, the growth with RPMI-8226 leukemia is 14.9%; in the assay on OVCAR-8 ovarian it was 55.9%; in the assay on OVCAR-5 ovarian, 66.3%; in the assay on OVCAR-4 ovarian, 38.7%; with IGROV1 ovarian, 41.1%; with OVCAR-3 ovarian it was 29.3%. In addition, the growth is 59% with HS 578T breast, 78.2% in the assay with NCI/ADR-RES ovarian and 54.9% in the assay with T-47D breast.
On to `CC(=O)c1ccc(NC(=O)Nc2ccc(S(=O)(=O)Nc3ccc(Cl)nn3)cc2)cc1`, for which the growth in the assay with RPMI-8226 leukemia is 108%; with OVCAR-8 ovarian it was 98.7%; in the assay on OVCAR-5 ovarian, 95.3%; in the assay on OVCAR-4 ovarian, 110%; in the assay with IGROV1 ovarian, 99.5%; in the assay on OVCAR-3 ovarian, 108%. The growth with HS 578T breast is 98.4%; in the assay on NCI/ADR-RES ovarian it was 103%; with T-47D breast, 101%.
For the molecule `NCCCNc1nc2ccccc2c2c(=O)c3cc(F)ccc3sc12`, the growth with RPMI-8226 leukemia was -2.73% (active); in the assay with OVCAR-8 ovarian, 2.1% (active); in the assay on OVCAR-5 ovarian, 26.8%; in the assay with OVCAR-4 ovarian, 33%; in the assay with IGROV1 ovarian, 20.1%; in the assay on OVCAR-3 ovarian, -16.4% (active). Also, the growth with HS 578T breast was 34.6%; in the assay with NCI/ADR-RES ovarian, 11.4%; in the assay with T-47D breast, -39% (active).
Consider `O=c1c(-c2nc3ccccc3[nH]2)cc2ccccc2n1Cc1cn(Cc2ccc(F)cc2)nn1`, for which the growth was 16.7% in the assay with RPMI-8226 leukemia; 28.5% in the assay on OVCAR-8 ovarian; -20.5% (active) in the assay on OVCAR-5 ovarian; 43.5% in the assay on OVCAR-4 ovarian; 9.95% (active) in the assay on IGROV1 ovarian; 3.02% (active) in the assay on OVCAR-3 ovarian. Moreover, the values for the growth in the assay with HS 578T breast, in the assay on NCI/ADR-RES ovarian and in the assay with T-47D breast were -6.42% (active), 31.7% and 42.3%, respectively.
